The values that follow come from PubChem BioAssay (Tox21).

Records with an inconclusive call do not appear. Unmarked numbers belong to inactive results. Activity calls are given as the source filed them. Unless noted, calls follow the shape of the dose curve; as a rule, active = well fitted curve in the direction sought with a large enough effect in the repeat runs; inconclusive = weak or mixed curves; inactive = no such curve, though single readings can be large; an effect the other way counts as inactive or inconclusive.

A short description of assay [1]: qHTS assay to identify small molecule agonists of the peroxisome proliferator-activated receptor delta (PPARd) signaling pathway - cell viability counter screen (AID 743211). Also: % is scaled to controls: 0 for no effect and ±100 for the full control effect; nearly all actives have a fitted effect of over 55% in size. In a few lines: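 Multiplexed format: after the 2 h room-temperature LiveBLAzer B/G FRET step, CellTiter-Glo was added to the same wells. Luminescence after 30 min gave cell viability; compound exposure was 17 h at 37C.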
A general note: qHTS replaces the single test concentration by a dilution series.

Assay [2] is described as follows: qHTS assay to identify small molecule antagonists of the peroxisome proliferator-activated receptor delta (PPARd) signaling pathway - cell viability counter screen (AID 743213). Also: % is scaled to controls: 0 for no effect and ±100 for the full control effect; nearly all actives have a fitted effect of over 50% in size. The procedure, abridged: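 Viability counter-screen, qHTS format: PPARd-bla HEK293H, L165041 300 nM final, 17 h compound exposure at 37 C, CellTiter-Glo luminescence after 30 min RT.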
The target in assay [3] is Peroxisome proliferator-activated receptor delta (Homo sapiens) (UniProt Q03181). The assay can be described thus: qHTS assay to identify small molecule antagonists of the peroxisome proliferator-activated receptor delta (PPARd) signaling pathway (AID 743215; active = well fitted inhibition curve with a large enough effect in the signal ratio in the repeat runs, not every such curve was filed as active; the % refers to the signal ratio;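 also: cells stimulated with agonist L165041 at 300 nM final during compound exposure; series mostly up to about 62 µM; % is scaled to controls: 0 for no effect and ±100 for the full control effect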). In a few lines:
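Screen format: qHTS, antagonist mode. HEK293H PPARd-bla cells received compound and 300 nM L165041 (final), 17 h, 37 C. Beta-lactamase detected via FRET substrate fluorescence, 2 h, room temperature.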

Assay [4] can be described thus: qHTS assay to identify small molecule agonists of the farnesoid-X-receptor (FXR) signaling pathway - cell viability counter screen (AID 743218). Also: % is scaled to controls: 0 for no effect and ±100 for the full control effect; nearly all actives have a fitted effect of over 45% in size. In a few lines: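 Same-well cytotoxicity check on FXR-UAS-bla HEK 293T cells: 5 h attachment, 16 h compound at 37 C, CellTiter-Glo luminescence read at room temperature after 30 min.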
Assay [5] is described as follows: qHTS assay to identify small molecule antagonists of the farnesoid-X-receptor (FXR) signaling pathway - cell viability counter screen (AID 743221; active = well fitted cell-killing curve with a large enough effect in the repeat runs, not every such curve was filed as active; also: % is scaled to controls: 0 for no effect and ±100 for the full control effect; nearly all actives have a fitted effect of over 50% in size). In a few lines: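 CellTiter-Glo, 30 min RT, luminescence; same wells as the LiveBLAzer FRET read. Cells: FXR-UAS-bla HEK 293T. Treatment: compound with chenodeoxycholic acid 50 uM final, 16 h at 37 C.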
For assay [6], the target named is Vitamin D3 receptor (Homo sapiens) (UniProt P11473). The experiment in a line: qHTS assay to identify small molecule agonists of the vitamin D receptor (VDR) signaling pathway (AID 743222; calls by dose curve; also: % is scaled to controls: 0 for no effect and ±100 for the full control effect). The procedure, abridged:
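Using LiveBLAzer B/G FRET detection, agonism was scored in VDR-bla cells exposed overnight (16 h, 37C) to DMSO-dissolved compounds; substrate incubation was 2 h at room temperature.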

Assay [7] in a line: qHTS assay to identify small molecule agonists of the vitamin D receptor (VDR) signaling pathway - cell viability counter screen (AID 743224). Also: series mostly up to about 63 µM; % is scaled to controls: 0 for no effect and ±100 for the full control effect; nearly all actives have a fitted effect of over 50% in size. The procedure, abridged:
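Counter screen for cytotoxicity: VDR-bla cells at 2,000 cells/well, 16 h compound exposure, then CellTiter-Glo luminescence after the beta-lactamase measurement.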

Assay [8] in a line: qHTS assay to identify small molecule antagonists of the vitamin D receptor (VDR) signaling pathway - cell viability counter screen (AID 743225). Also: % is scaled to controls: 0 for no effect and ±100 for the full control effect; nearly all actives have a fitted effect of over 50% in size. The procedure, abridged: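 Cytotoxicity toward the VDR-bla HEK 293T line was scored by ATP-based CellTiter-Glo luminescence, read in the wells already used for the beta-lactamase readout after 16 h compound treatment under 3 nM 1-alpha,25-dihydroxyvitamin D3 stimulation.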

Assay [9] can be described thus: qHTS assay to identify small molecule agonists of the NFkB signaling pathway (AID 1159509; active = well fitted curve in the direction sought with a large enough effect in the signal ratio in the repeat runs, not every such curve was filed as active; the % refers to the signal ratio; also: series mostly up to about 61 µM; % is scaled to controls: 0 for no effect and ±100 for the full control effect). In a few lines:
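Pathway activation was measured in ME-180 cells stably expressing beta-lactamase under NF-kB response element control. Substrate cleavage was read as the 460/530 nm emission shift after 5 hr compound incubation.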

Assay [10] can be described thus: qHTS assay to identify small molecule agonists of the NFkB signaling pathway - cell viability counter screen (AID 1159515; calls by dose curve; also: series mostly up to about 61 µM; % is scaled to controls: 0 for no effect and ±100 for the full control effect; nearly all actives have a fitted effect of over 55% in size). In a few lines:
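Counter screen run alongside the NFkB-bla agonist assay: ME-180 reporter cells exposed to compounds for 5 hr, then lysed with CellTiter-Glo in the same wells. Luminescence, read after 30 min, reflects viable cells.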

The nature of assay [11]: qHTS assay to identify small molecule agonists of the endoplasmic reticulum stress response signaling pathway (AID 1159516; active = well fitted activation curve with a large enough effect in the signal ratio in the repeat runs, not every such curve was filed as active; the % refers to the signal ratio; also: % is scaled to controls: 0 for no effect and ±100 for the full control effect). The procedure, abridged: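 For this screen, HeLa cells stably carrying beta-lactamase under the ER stress response element received test compounds, positive controls or DMSO for 5 hr at 37 C; B/G FRET substrate was then added and dual-wavelength emission recorded.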

Assay [12] in a line: qHTS assay to identify small molecule antagonists of the retinoid-related orphan receptor gamma (ROR-gamma) signaling pathway - cell viability counter screen (AID 1159520). In a few lines: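 Cytotoxicity was read from cellular ATP (CellTiter-Glo luminescence) after 16 hr at 37 C with 1 uM doxycycline induction. The inducer was added 2 hr after compound transfer to Tet-on ROR gamma CHO cells.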

A short description of assay [13]: qHTS assay to identify small molecule agonists of the AP-1 signaling pathway - cell viability counter screen (AID 1159525; calls by dose curve; also: nearly all actives have a fitted effect of over 55% in size). The procedure, abridged: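 Intracellular ATP by Cell Titer Glo luminescence (30 min, RT) in the same ME-180 AP-1-bla wells after the 5 h compound exposure at 37 °C. Normalised to tetra n-octyl ammonium bromide and DMSO controls.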
The nature of assay [14]: qHTS assay to identify small molecule agonists of the AP-1 signaling pathway (AID 1159526; calls by dose curve; also: % is scaled to controls: 0 for no effect and ±100 for the full control effect).
The target in assay [15] is Peroxisome proliferator-activated receptor delta (Homo sapiens) (UniProt Q03181). The experiment in a line: qHTS assay to identify small molecule agonists of the peroxisome proliferator-activated receptor delta (PPARd) signaling pathway (AID 743212; calls by dose curve). In a few lines:
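Beta-lactamase reporter readout: a ratiometric FRET signal from the LiveBLAzer substrate after 2 h at room temperature. Compound exposure at 37 °C in PPARδ-bla HEK293H cells driven by an upstream activator sequence.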

Assay [16] has as its target Bile acid receptor (Homo sapiens) (UniProt Q96RI1). The experiment in a line: qHTS assay to identify small molecule agonists of the farnesoid-X-receptor (FXR) signaling pathway (AID 743220; active = well fitted activation curve with a large enough effect in the signal ratio in the repeat runs, not every such curve was filed as active; the % refers to the signal ratio; also: % is scaled to controls: 0 for no effect and ±100 for the full control effect). In a few lines: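 FXR-UAS-bla HEK 293T cells carrying a UAS-driven beta-lactamase reporter were plated for 5 h at 37C/5% CO2, then exposed to DMSO-dissolved Tox21 10K compounds for 16 h at 37C. A LiveBLAzer B/G FRET substrate was loaded for 2 h at room temperature before fluorescence reading.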

The target of assay [17] is Vitamin D3 receptor (Homo sapiens) (UniProt P11473). The experiment in a line: qHTS assay to identify small molecule antagonists of the vitamin D receptor (VDR) signaling pathway (AID 743223; active = well fitted inhibition curve with a large enough effect in the signal ratio in the repeat runs, not every such curve was filed as active; the % refers to the signal ratio; also: % is scaled to controls: 0 for no effect and ±100 for the full control effect). In a few lines:
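After VDR-bla cells are plated and left 4 h at 37C, DMSO-dissolved compounds and 3 nM (final) calcitriol agonist are added. Incubation continues 16 h at 37C; FRET beta-lactamase substrate then develops 2 h at room temperature.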

Assay [18] has as its target Bile acid receptor (Homo sapiens) (UniProt Q96RI1). The experiment in a line: qHTS assay to identify small molecule antagonists of the farnesoid-X-receptor (FXR) signaling pathway (AID 743217; active = well fitted inhibition curve with a large enough effect in the signal ratio in the repeat runs, not every such curve was filed as active; the % refers to the signal ratio; also: % is scaled to controls: 0 for no effect and ±100 for the full control effect). In a few lines: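 Quantitative HTS, beta-lactamase reporter format: FXR-UAS-bla HEK 293T cells co-treated 16 h at 37 °C with compounds and 50 uM final chenodeoxycholic acid, then read by B/G FRET fluorescence.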

Assay [19] concerns the target Nuclear receptor ROR-gamma (Homo sapiens) (UniProt P51449). The experiment in a line: qHTS assay to identify small molecule antagonists of the retinoid-related orphan receptor gamma (ROR-gamma) signaling pathway (AID 1159521; also: nearly all actives have a fitted effect of over 50% in size; also: potency is read from the fitted curve at half-maximal effect). The procedure, abridged:
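Readout: ONE-Glo luciferase luminescence, 30 min at room temperature. System: Tet-on RORγ CHO, RORE-LUC. Sequence: compound 2 h, doxycycline 1 uM final, 16 h at 37 C.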

Chain of Bile acid receptor (Homo sapiens) (Q96RI1 whole entry, looked up): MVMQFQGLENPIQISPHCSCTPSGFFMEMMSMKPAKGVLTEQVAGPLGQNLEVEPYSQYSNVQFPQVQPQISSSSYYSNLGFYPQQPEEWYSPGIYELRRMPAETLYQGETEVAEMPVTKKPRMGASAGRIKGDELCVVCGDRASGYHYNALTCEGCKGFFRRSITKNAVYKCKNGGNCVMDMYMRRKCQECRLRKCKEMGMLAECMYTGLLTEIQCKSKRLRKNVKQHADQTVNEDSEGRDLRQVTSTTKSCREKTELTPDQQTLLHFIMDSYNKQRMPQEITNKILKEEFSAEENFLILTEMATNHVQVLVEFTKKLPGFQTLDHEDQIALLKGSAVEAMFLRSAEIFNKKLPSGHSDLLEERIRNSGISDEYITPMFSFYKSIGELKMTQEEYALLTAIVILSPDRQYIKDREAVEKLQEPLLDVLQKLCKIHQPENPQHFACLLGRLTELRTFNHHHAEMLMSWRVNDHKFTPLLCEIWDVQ
Chain of Vitamin D3 receptor (Homo sapiens) (P11473 whole entry, looked up): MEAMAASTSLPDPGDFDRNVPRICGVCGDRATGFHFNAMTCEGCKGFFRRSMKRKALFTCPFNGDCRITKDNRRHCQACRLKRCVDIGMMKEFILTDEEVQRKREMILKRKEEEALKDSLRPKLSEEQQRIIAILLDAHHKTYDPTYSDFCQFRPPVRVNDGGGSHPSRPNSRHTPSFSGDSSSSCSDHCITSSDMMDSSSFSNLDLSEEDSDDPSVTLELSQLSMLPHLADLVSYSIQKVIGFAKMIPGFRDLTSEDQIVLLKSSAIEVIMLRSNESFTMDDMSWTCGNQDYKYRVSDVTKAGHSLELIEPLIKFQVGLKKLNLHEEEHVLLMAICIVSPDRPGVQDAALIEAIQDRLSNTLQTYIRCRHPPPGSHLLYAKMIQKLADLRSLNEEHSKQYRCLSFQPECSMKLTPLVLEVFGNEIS
Chain of Peroxisome proliferator-activated receptor delta (Homo sapiens) (Q03181 whole entry, looked up): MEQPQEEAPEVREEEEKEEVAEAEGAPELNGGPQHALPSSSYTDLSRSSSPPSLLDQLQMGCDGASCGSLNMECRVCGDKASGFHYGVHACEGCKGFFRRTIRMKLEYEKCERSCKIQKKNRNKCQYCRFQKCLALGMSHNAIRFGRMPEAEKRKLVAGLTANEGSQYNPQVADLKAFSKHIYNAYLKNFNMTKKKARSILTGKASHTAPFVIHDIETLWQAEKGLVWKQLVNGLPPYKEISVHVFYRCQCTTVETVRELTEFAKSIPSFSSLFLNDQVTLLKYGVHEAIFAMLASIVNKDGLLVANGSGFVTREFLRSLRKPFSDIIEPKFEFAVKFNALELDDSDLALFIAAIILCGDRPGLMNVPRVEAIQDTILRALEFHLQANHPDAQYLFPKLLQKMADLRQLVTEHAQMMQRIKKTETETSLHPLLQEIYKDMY

Regarding `Cc1ncc(CO)c(CN)c1O`, the Potency result in assay [1], in assay [2], in [4], in [7], in assay [8] and in assay [12] was “inactive” each time. In addition, in assay [14], the Potency result was “inactive”. For the same molecule, the molecule was classed as inactive in assay [3], in assay [5], in assay [6], in assay [9], in [10] and in assay [11]. Further, in assay [13], the result was inactive.

Turning to `C[C@@H]1CN(c2c(F)c(F)c3c(=O)c(C(=O)O)cn(C4CC4)c3c2F)C[C@H](C)N1`, the Potency entry in [1], in [2], in assay [4], in assay [7] and in assay [8] was “inactive” in each case. For the same molecule, the molecule was called inactive in [15], in [3], in assay [16], in assay [6], in assay [17] and in [9]. The call in assay [10] and in [11] was inactive. For the same molecule, the viability change, negative = cytotoxic in assay [13] was 7.6% [at 15.8 µM]. For the same molecule, the activation in assay [14] was -3.66% [at 15.8 µM].

Take `CC1(C)S[C@@H]2[C@H](NC(=O)C(C(=O)O)c3ccccc3)C(=O)N2[C@H]1C(=O)O` (stereo not given in full): the Potency entry in assay [1], in assay [2], in assay [4], in [7], in [8] and in assay [12] was “inactive” in each case. For the same molecule, the Potency result in [14] was “inactive”. For the same molecule, the molecule was called inactive in [15], in assay [3], in [18], in [5], in assay [6] and in [17]. The molecule was classed as inactive in assay [9], in assay [10], in assay [11] and in assay [13].

In the case of `c1ccc(CN(CC2=NCCN2)c2ccccc2)cc1`, the Potency result in assay [4], in assay [7], in assay [8], in assay [12] and in assay [14] was “inactive” in each case. Also, the call in assay [5], in [6], in assay [9], in assay [10], in assay [11] and in assay [13] was inactive.

On to `C=CCCCCCCCCO`, for which the Potency result in assay [1], in assay [2], in assay [4], in assay [7], in [12] and in assay [14] was “inactive” in each case. For the same molecule, the result in assay [10], in assay [11] and in [13] was inactive.

As for `CCCCNCCCC`, the Potency result in assay [1], in assay [4], in assay [7] and in assay [14] was “inactive” in each case. The outcome in assay [15], in [3], in [5], in assay [6], in [17] and in assay [9] was inactive. Moreover, the result in assay [10], in assay [11] and in [13] was inactive.

Take `CCOc1ccc(NS(=O)(=O)c2ccc(N)cc2)nn1`: the Potency result in [1], in assay [4], in assay [7], in [12] and in assay [14] was “inactive” throughout. Further, the result in assay [15], in assay [3], in assay [5], in assay [9], in assay [10] and in assay [11] was inactive. Also, the molecule was classed as inactive in assay [13].

Consider `ClC(Cl)Cl`, for which the Potency result in assay [1], in assay [4], in assay [7], in assay [8] and in assay [12] was “inactive” each time. Besides, the result in assay [16], in assay [17], in [9], in [10] and in assay [11] was inactive. For the same molecule, the Potency in assay [19] was 48.2 µM (active).

Take `Cc1c[nH]c(=S)[nH]c1=O`: the outcome in [15], in [17], in assay [9], in assay [10], in assay [11] and in assay [13] was inactive. The Potency result in [4], in [8], in assay [12] and in assay [19] was “inactive” each time.

`OCCN(CCO)CCN(CCO)CCO`: the Potency result in assay [1], in assay [2], in assay [4], in assay [7], in assay [8] and in assay [14] was “inactive” each time. For the same molecule, the result in [5], in assay [6], in assay [17], in assay [9], in assay [10] and in assay [11] was inactive. Further, the result in [13] was inactive.
